Compounds without any hit were thinned out: in the full panel of roughly 83,000, 20% have a hit.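 Plates (96-well) were seeded with cells, treated with compound at one concentration, and incubated for 48 hours before percent growth was determined.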 A number with no mark means an inactive call. Activity calls are given as the source filed them. The calls were made as follows: active = growth percent below 10; inactive = the rest.
Columns and labels:
Experiment in all cases: NCI-60 one-dose screen, 48 h (100 = growth as untreated, 0 = no growth, -100 = all killed)
Details in all cases: 10 µM
786-0 renal = tested on: 786-0 renal
MALME-3M melanoma = tested on: MALME-3M melanoma
SF-268 CNS = tested on: SF-268 CNS
SF-295 CNS = tested on: SF-295 CNS
UACC-257 melanoma = tested on: UACC-257 melanoma
PC-3 prostate = tested on: PC-3 prostate
UACC-62 melanoma = tested on: UACC-62 melanoma
SK-MEL-28 melanoma = tested on: SK-MEL-28 melanoma
SK-MEL-2 melanoma = tested on: SK-MEL-2 melanoma
EKVX NSCLC = tested on: EKVX NSCLC
SN12C renal = tested on: SN12C renal
UO-31 renal = tested on: UO-31 renal
TK-10 renal = tested on: TK-10 renal
ACHN renal = tested on: ACHN renal
CAKI-1 renal = tested on: CAKI-1 renal
A498 renal = tested on: A498 renal
OVCAR-8 ovarian = tested on: OVCAR-8 ovarian
OVCAR-5 ovarian = tested on: OVCAR-5 ovarian
IGROV1 ovarian = tested on: IGROV1 ovarian
OVCAR-3 ovarian = tested on: OVCAR-3 ovarian

Compound	growth (786-0 renal)	growth (MALME-3M melanoma)	growth (SF-268 CNS)	growth (SF-295 CNS)	growth (UACC-257 melanoma)	growth (PC-3 prostate)	growth (UACC-62 melanoma)	growth (SK-MEL-28 melanoma)	growth (SK-MEL-2 melanoma)	growth (EKVX NSCLC)	growth (SN12C renal)	growth (UO-31 renal)	growth (TK-10 renal)	growth (ACHN renal)	growth (CAKI-1 renal)	growth (A498 renal)	growth (OVCAR-8 ovarian)	growth (OVCAR-5 ovarian)	growth (IGROV1 ovarian)	growth (OVCAR-3 ovarian)
COc1cc(Nc2nc(O)c(/C=C3\C=Nc4ccccc43)s2)cc(OC)c1OC	-73.1% (active)	-30.1% (active)	-38.2% (active)	-73.4% (active)	4.51% (active)	-71.9% (active)	-65.9% (active)	-34.5% (active)	-70.6% (active)	-41.8% (active)	-88% (active)	-48.9% (active)	-35% (active)	-2.09% (active)	-69.3% (active)	-76.1% (active)	-49.8% (active)	-52.5% (active)	-40.2% (active)	-77% (active)
Fc1ccc(/C=C/c2nc3ccccc3n3c(-c4ccc(Cl)cc4)nnc23)cc1	73.4%	7.93% (active)	78%	128%	96.7%	72.5%	70.2%	89.1%	102%	74.6%	78.1%	53.3%	112%	47.5%	62.3%	111%	72.6%	96.3%	72.2%	76.9%
CCOC(=O)c1ccc(NC(=O)CSC(CC(=O)c2sc(Nc3ccccn3)nc2C)c2ccccc2F)cc1 (stereo not given)	-12.5% (active)	34.2%	-0.243% (active)	0.23% (active)	39%	0.809% (active)	11.8%	33.3%	-31.2% (active)	20.2%	-14.8% (active)	-2.98% (active)	28.7%	12.1%	2.96% (active)	-1.49% (active)	-0.285% (active)	-6.86% (active)	14%	6.5% (active)
CCOc1ccc(/C=N/NC(=O)Cn2nc(Cc3ccc(OC)cc3)c3onc(C)c3c2=O)cc1	-40.3% (active)	-14.5% (active)	19%	20.4%	62.1%	18.3%	29.2%	11.5%	55.9%	33.8%	-6.22% (active)	2.46% (active)	50.2%	13.1%	5.68% (active)	48.2%	16.9%	44.9%	25.7%	13.7%
COc1cccc(O)c1/C=C1\SCc2cc3c(OC)cccc3[o+]c21	105%	107%	103%	99%	103%	97.9%	98.7%	105%	110%	105%	101%	65.5%	111%	104%	96.8%	141%	107%	105%	104%	108%
O=C(CN1CCN(c2ncnc3c2cnn3-c2ccccc2)CC1)Nc1ccc(Cl)cc1	40.4%	-56.2% (active)	44.3%	80.3%	49.9%	38.8%	45.3%	72.8%	34.2%	45%	46.6%	-60.5% (active)	97.3%	-80.7% (active)	-39.7% (active)	78.7%	56.6%	85.6%	48%	51.8%
COc1ccc(NCc2cn(-c3ccc(C(=O)O)cc3)nc2-c2ccc(F)cc2)cc1C(F)(F)F	78.2%	27.3%	53.8%	29.6%	64.9%	36.3%	13.4%	33.3%	-30.9% (active)	45.5%	32.2%	35.9%	95.7%	43.1%	65.2%	112%	37.5%	72.4%	49.9%	53.4%
COc1ccc(Cc2nn(CC(=O)N/N=C/c3ccc([N+](=O)[O-])cc3)c(=O)c3c(C)noc23)cc1	26.3%	53%	77.7%	92.7%	92.8%	69.8%	73.9%	80.3%	99.1%	86.6%	39%	63%	101%	47.7%	53.2%	111%	56.6%	90.2%	82.9%	45.1%
COc1cc2oc(-c3cccc(C(=O)Nc4ccc(Cl)cc4)c3)cc(=O)c2c(OCCNC(=O)[C@@H](N)CO)c1OC	48.4%	-56.9% (active)	69.9%	99.4%	-67.8% (active)	48.3%	38.8%	-74.9% (active)	78.5%	54.7%	43.9%	91.1%	138%	99.4%	45.9%	177%	26.3%	60.9%	57.9%	89.5%
O=C1S/C(=C\c2ccc([N+](=O)[O-])cc2)C(=O)N1CCN1CCCCC1	105%	118%	112%	111%	112%	94.3%	99.6%	109%	111%	104%	98.5%	102%	106%	103%	102%	126%	105%	114%	112%	116%
COc1ccc(Cc2nn(CC(=O)N/N=C/c3ccc(Br)cc3)c(=O)c3c(C)noc23)cc1	-53.2% (active)	-8.55% (active)	37.3%	-4.74% (active)	72.2%	43.9%	54.3%	70.2%	7.39% (active)	55.1%	12.4%	-15.7% (active)	-0.687% (active)	5.6% (active)	21.4%	21.3%	33.9%	59%	37.6%	28.5%
O=[N+]([O-])c1cccc(-c2nnc3c(/C=C/c4ccccc4O)nc4ccccc4n23)c1	77.7%	86.5%	77.7%	62.5%	59.5%	52.2%	16%	38.2%	84.1%	54.2%	63.4%	41.8%	112%	35.8%	40.6%	89.4%	58.1%	81.4%	68.8%	69.1%
Cc1cc(N=C2NC(=O)S/C2=C\c2ccc(F)cc2)n[nH]1	10.3%	-7% (active)	29%	12.1%	19.6%	6.14% (active)	-19.6% (active)	-7.09% (active)	11%	15.2%	22.8%	12.1%	32.7%	27.4%	21.2%	64%	12.2%	31%	25.3%	20.2%
O=C(CSc1nc2ccccc2c(=O)n1-c1ccc(Cl)cc1)Nc1ccc(-c2nc3ccccc3[nH]2)cc1	-76.9% (active)	-78.1% (active)	-33.3% (active)	-7.28% (active)	13.3%	-54.2% (active)	-12.1% (active)	-62% (active)	82.1%	27.4%	-37.2% (active)	-39.1% (active)	-31.9% (active)	3.26% (active)	-67.9% (active)	109%	-17.8% (active)	67.8%	53.2%	-35.5% (active)
O=C(CSc1nc2ccccc2c(=O)n1-c1ccc(Cl)cc1)Nc1ccc(-c2nc3ccc([N+](=O)[O-])cc3[nH]2)cc1	53.7%	21.7%	38.4%	23.7%	36%	-14.9% (active)	36.9%	21.1%	34.4%	35.9%	42.9%	74.3%	89.9%	45.5%	40.8%	81.7%	-87.5% (active)	92.6%	64.2%	19.4%

Source: PubChem BioAssay (NCI)
